Only some compounds are listed: those with a hit (about 4.1% of all), similar ones and a draw of the others.
hcDAF-12 act: activators of H. contortus DAF-12 nuclear receptor. HEK293 hcDAF-12 lit1-tk-luc reporter, luminescence; 0% DMSO, 100% Δ7-dafachronic acid. activation, % at 6.8 µM. 370,000 tested, 1.4% active. AID 652067;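 active = activation above the mean of all tested compounds plus 3 SD, cut at about 5.5% in these data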;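 also: 100% = response to 3 µM Δ7-dafachronic acid high control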
ssDAF-12 act: S. stercoralis DAF-12 activation, primary screen. HEK293 ssDAF-12/GRIP1 lit1-tk-luc reporter, luminescence; % of 3 µM dafachronic acid response. 370,000 tested, 1% active. activation, % at 6.8 µM;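 active = activation above the mean over all tested compounds plus 3 SD, cut at about 0.9% in these data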;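 also: 0% = DMSO-only wells and 100% = 3 µM delta7-dafachronic acid wells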
DAX1 inh-1: NR0B1 (DAX1) inhibition; HEK293 Gal4-DAX1 luciferase reporter, luminescence; inhibition, % at 6.75 µM; 340,000 tested, 0.99% active; AID 504766;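 active = inhibition above the mean over all tested compounds plus 3 SD, cut at about 4.2% in these data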;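 also: 0% = DAX1-transfected cells with DMSO and 100% = empty-vector control cells with DMSO; inhibition shows as a rise in luminescence from relieved DAX1 repression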
Target sequence (P51843 207-470 limits assumed): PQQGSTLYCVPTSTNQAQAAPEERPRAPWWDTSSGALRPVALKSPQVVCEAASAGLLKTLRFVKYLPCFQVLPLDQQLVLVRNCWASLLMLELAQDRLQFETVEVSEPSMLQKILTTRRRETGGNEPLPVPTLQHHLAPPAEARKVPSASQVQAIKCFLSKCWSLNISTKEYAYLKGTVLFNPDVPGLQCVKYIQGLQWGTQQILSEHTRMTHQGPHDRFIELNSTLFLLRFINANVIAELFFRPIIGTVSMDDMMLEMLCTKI
DAX1 inh-2: DAX1 (NR0B1) inhibition, primary screen; inhibition, % at 6.8 µM; HEK293T StAR-luciferase reporter, SF-1/DAX-1 repression relief; AID 652010; 370,000 tested, 1.1% active;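 active = inhibition above the mean over all tested compounds plus 3 SD, cut at about 3.6% in these data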;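 also: 0% = DAX-1 cells with DMSO and 100% = cells lacking DAX-1 with DMSO; higher inhibition means more luminescence from relief of DAX-1 repression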
hgDAF-12 ag: activates the H. glycines DAF-12 receptor ligand-binding domain. HEK293 GAL4-hgDAF12 UAS-luciferase reporter, agonist luminescence; normalized to butyrate control. activation, % at 6.8 µM. 370,000 tested, 1.8% active;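 active = activation above a cutoff set at the mean of all screened compounds plus 3 SD, cut at about 10% in these data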;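 also: 0% = DMSO wells and 100% = sodium butyrate wells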
DAX1 conf: NR0B1 (human) inhibition, confirmation | shares compounds with DAX1 inh-2 | HEK293T StAR-promoter luciferase reporter, SF-1/DAX-1 repression | inhibition, % at 6.8 µM | 2,400 tested, 87% active | AID 652134;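 active = inhibition above the average of every tested compound plus 3 SD, cut at about 3.8% in these data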;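 also: 0% = DAX-1 cells with DMSO and 100% = no DAX-1 control cells with DMSO; active compounds raise luminescence by relieving repression of the StAR reporter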
Target sequence (P51843 whole entry, looked up): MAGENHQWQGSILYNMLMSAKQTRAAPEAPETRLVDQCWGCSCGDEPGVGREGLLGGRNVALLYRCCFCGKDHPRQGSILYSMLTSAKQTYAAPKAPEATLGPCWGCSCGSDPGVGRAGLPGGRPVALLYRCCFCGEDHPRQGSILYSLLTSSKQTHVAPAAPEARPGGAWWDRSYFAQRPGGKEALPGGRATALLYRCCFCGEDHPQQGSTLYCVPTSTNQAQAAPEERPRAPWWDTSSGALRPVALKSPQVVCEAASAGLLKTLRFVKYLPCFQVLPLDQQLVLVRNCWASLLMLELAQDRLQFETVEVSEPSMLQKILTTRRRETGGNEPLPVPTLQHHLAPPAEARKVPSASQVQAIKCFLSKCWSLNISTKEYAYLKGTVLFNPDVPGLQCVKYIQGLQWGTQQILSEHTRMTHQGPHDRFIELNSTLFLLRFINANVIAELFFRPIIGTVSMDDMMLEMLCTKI
SF1 AF2mut Luc: counter-screen for DAX1 inhibitors: nonselective inhibitors with SF-1 AF2 mutant | 2,400 tested, 78% active | HEK293 StAR-luciferase, luminescence | shares compounds with DAX1 inh-2 | inhibition, % at 6.8 µM | AID 652136;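 active = inhibition above the mean of all tested compounds plus 3 SD, cut at about 3% in these data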;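 also: 0% = DAX-1 transfected cells with DMSO and 100% = cells without DAX-1 with DMSO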
LXR ag: LXR-beta agonism as hcDAF-12 counter-screen; shares compounds with hcDAF-12 act; HEK293 Gal4-LXR tk-luc reporter, luminescence, 24 h; normalized: DMSO 0%, positive control 100%; activation, % at 6.8 µM; 3,400 tested, under 10 active; AID 743027;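 active = mean percent activation of the reporter above a cutoff set as the average over tested compounds plus their standard deviation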
hcDAF12 ag: confirmation of H. contortus DAF-12 agonists | shares compounds with hcDAF-12 act | HEK293 hcDAF-12 lit1-tk-luc reporter, luminescence; % of Δ7-dafachronic acid response | activation, % at 6.8 µM | 3,400 tested, 61% active | AID 743032;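 active = mean activation across triplicate tests above the threshold derived from the earlier primary screen, cut at about 5.5% in these data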;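 also: 0% = DMSO only wells and 100% = 3 µM Δ7-dafachronic acid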
* = called active by the depositor; / = no result given.

SMILES | hcDAF-12 act | ssDAF-12 act | DAX1 inh-1 | DAX1 inh-2 | hgDAF-12 ag | DAX1 conf | SF1 AF2mut Luc | LXR ag | hcDAF12 ag
O=C1c2ccccc2C(=O)C1c1ccc2ccccc2n1 | 24* | 4.4* | 4.2* | 5.8* | 20* | 0 | -3 | 2 | 21*
O=C(NCCCN1CCCC1)c1ccc(CS(=O)(=O)c2ccc(Br)cc2)o1 | 2 | -2 | 0 | 1 | -2 | / | / | / | /
Cc1ccnc(NC(=O)c2sc3ccccc3c2Cl)c1 | 8.7* | 0 | 1 | 8.0* | 16* | 6.9* | 2 | 1 | 10*
c1cc2c(cn1)cnc1cscc12 | -4 | -2 | 1 | 0 | 9 | / | / | / | /
N[C@H](C(=O)Nc1ccc(Cl)cc1C(=O)c1ccc[nH]1)c1ccccc1 | 0 | -1 | / | / | 1 | / | / | / | /
Cc1nn(C(=O)CNC(=O)c2ccccc2)c(C)c1C | -1 | -1 | 1 | 2 | -1 | / | / | / | /
Cc1ccc(NC(=O)CNC(=O)c2sc3ccccc3c2Cl)nc1 | 7.0* | 0 | 3 | 4.6* | 6 | 4.8* | 3.4* | 0 | 3
CC(=O)c1c(C)[nH]c(C(=O)Nc2ccc(S(=O)(=O)N(C)C)cc2)c1C | -1 | -2 | 1 | 0 | -1 | / | / | / | /
COc1ccccc1N1CCN(/N=C/c2ccc([N+](=O)[O-])cc2)CC1 | 0 | -1 | 3 | 0 | 4 | / | / | / | /
C/C(=N\NC(=S)NCc1ccccc1)c1ccc(C)o1 | -1 | -2 | -1 | -1 | -2 | / | / | / | /
COc1c(O)cc2oc(-c3ccc(O)cc3)cc(=O)c2c1O | 9.6* | 0 | 0 | 5.2* | 11* | 10* | 2 | 2 | 6.8*
CC(C)[C@@H](C)/C=C/[C@@H](C)[C@H]1CC[C@@H]2[C@]1(C)CCC1[C@]23C=C[C@]2(C[C@@H](O)CC[C@]12C)N(c1ccc(F)cn1)O3 (stereo partly specified) | 2 | 0 | / | 1 | 3 | / | / | / | /
COc1ccc(NC(=O)c2ccc(NC(=O)CN3CCC(C(N)=O)CC3)cc2)cc1 | 0 | -1 | 0 | 1 | 1 | / | / | / | /
CCOc1ccc(Cn2nnc(C(=O)Nc3cc(C)cc(C)c3)c2N)cc1 | 0 | -1 | 4 | 1 | -3 | / | / | / | /
COC(=O)c1ccc(/C=N/Nc2nc3ccccc3[nH]2)cc1 | 2 | -1 | 0 | 1 | 6 | / | / | / | /
COc1ccc(N=Nc2cc(C)ccc2O)cc1 | 7.1* | 0 | 1 | 5.0* | 25* | 15* | 6.2* | 2 | 7.3*
CCOC(=O)c1cc(-c2cccc(O)c2)oc1C | 9.8* | 3.3* | / | 6.2* | 14* | 3.8* | 3.2* | 1 | 13*
COC(=O)CNc1c(-c2ccccn2)nc2ccc(Br)cn12 | 7.8* | 1 | 1 | 4.9* | 10 | 12* | 6.2* | 1 | 6.2*
Cc1ccc(NC(=O)c2oc3ccccc3c2C)nc1 | 8.5* | 3.3* | 2 | 8.2* | 13* | 8.4* | 5.5* | 1 | 16*
CCCCCCCCN1C(=O)[C@@H](CC(=O)NCCC(C)C)C[C@@]2(C(=O)OC)C1=C[C@H](C(C)(C)C)O[C@@H]2C | -1 | -2 | / | 1 | -1 | / | / | / | /
CC(=O)Nc1ccc(NC(=O)CNC(=O)COc2ccccc2)cc1 | -1 | -1 | 2 | -1 | 1 | / | / | / | /
Cc1cc(NC(=O)c2sc3ccccc3c2O)no1 | 12* | 1 | 1 | 6.5* | 8 | 8.1* | 6.2* | 1 | 7.2*
O=C1C(=C2CCc3ccccc32)Cc2ccccc21 | 15* | 2.3* | / | 7.1* | 21* | 16* | 9.0* | 2 | 21*
COc1ccc(NC(=O)c2oc3ccccc3c2C)cn1 | 11* | 1.1* | 1 | 6.4* | 7 | 6.1* | 6.2* | 0 | 9.8*
O=c1[nH]c(=O)n([C@H]2C[C@H](O)[C@@H](CO)O2)cc1Br | 8.8* | -1 | 1 | 13* | 38* | 14* | 5.5* | 0 | 12*
SMILES | hcDAF-12 act | ssDAF-12 act | DAX1 inh-1 | DAX1 inh-2 | hgDAF-12 ag | DAX1 conf | SF1 AF2mut Luc | LXR ag | hcDAF12 ag
COc1ccc(NC(=O)C(=O)NCC2CCCN2S(=O)(=O)c2ccc(C)cc2)cc1 (stereo unspecified) | -1 | -1 | 0 | 6.4* | -6 | 13* | -8 | / | /
O=C(CCc1ccccc1)Nc1cc2c(cc1C(=O)O)OCCCO2 | -2 | 0 | 0 | -1 | 0 | / | / | / | /
O=C(NCCN1CCC(n2c(=O)[nH]c3ccccc32)CC1)c1ccc(Cl)c(Cl)c1 | 1 | -1 | / | 1 | 0 | / | / | / | /
COc1ccc(C(=O)O/N=C(\N)c2ccccc2Cl)cc1OC | 3 | 0 | -1 | 0 | 8 | / | / | / | /
COc1ccccc1C(=O)Nc1cccc(SC)c1 | 3 | 0 | 3 | -1 | 9 | / | / | / | /
O=C(NCCCN1CCOCC1)c1c(F)c(F)c(F)c(F)c1F | 0 | -1 | 0 | 1 | 0 | / | / | / | /
COCc1[nH]nc2c1C(c1ccc(C)cc1)NC2=O (stereo unspecified) | -2 | -1 | / | 2 | 3 | / | / | / | /
Cc1cnc(NC(=O)c2sc3ccccc3c2Cl)s1 | 17* | 3.1* | 2 | 5.4* | 30* | 6.4* | 2 | 2 | 17*
COc1ccc(OC)c(S(=O)(=O)Nc2ccc(-c3ccc4nnc(C)n4n3)cc2)c1 | 4 | -1 | 3 | 2 | 1 | / | / | / | /
C/C=C/c1ccc2c(c1)O[C@@H](CN(C)C(=O)c1ccc(F)cc1)[C@@H](C)CN([C@H](C)CO)S2(=O)=O | -2 | -1 | 1 | 4.8* | -2 | -1 | 4.4* | / | /
O=C(/C(=C(/[O-])c1ccccc1)[n+]1ccccc1)c1ccc([N+](=O)[O-])cc1 | 1 | -2 | 1 | 1 | 3 | / | / | / | /
COc1cccc(NC(=O)N2CCCCCC2)c1 | 7.7* | -1 | 1 | 4.6* | 5 | 5.7* | 4.0* | 0 | 1
CCc1nnc(NC(=O)C=C(C)C)s1 | 1 | 0 | 2 | 2 | 8 | / | / | / | /
CCCCCCCCN1C(=O)[C@@H](CC(=O)NCC23CC4CC(CC(C4)C2)C3)C[C@@]2(C(=O)OC)C1=C[C@H](C(C)C)O[C@@H]2C1CC1 | -1 | 0 | / | 1 | 1 | / | / | / | /
CCCn1c(SCc2nc3ccccc3s2)n[nH]c1=O | 12* | 1.5* | 2 | 4.8* | 11* | 8.4* | 5.0* | 1 | 11*

Screens as filed in PubChem BioAssay.
